Screening data (PubChem)
The list is not random: actives were taken first. Their share in the collection is about 2.2%.
Mot1-301 SUMO – blocks SUMOylation pathway, rescuing yeast Mot1-301 growth. S. cerevisiae Mot1-301 growth rescue, ATP luminescence, 38.5C; percent above DMSO median, 100 means doubled. growth rescue, % at 18.8 µM. 1% of 320,000 active;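 active = every valid replicate shows activation above 250% relative to neutral control wells; inactive = the rest, any valid replicate at or below 250%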
Efflux pump mplx – blocks antifungal efflux pumps in multiplex yeast assay; S. cerevisiae Candida pump triplex, Nile Red efflux; inhibition, % at 10 µM; 0.44% of 330,000 active; AID 485275;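 active = plate passing quality check with inhibition over a set limit, or well fluorescence over plate mean plus 4 SD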;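 note: Nile Red retained in pooled yeast measured as flow cytometry median fluorescence; higher means more Nile Red kept so more efflux inhibition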
SKN-1 block – blocks SKN-1 activity in C. elegans | 0.49% of 360,000 active | C. elegans VP596 Pgst-4::GFP/RFP ratio, acrylamide-induced, 24 h | inhibition, % at 21.8 µM;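 active = interference check ratio from 0.5 to 1.5 plus GFP to RFP signal ratio inhibition reaching or exceeding a fixed threshold, cut at about 30% in these data, passing the limit was not always enough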
HGIII-sPLA2 inh – Blocks human group III sPLA2 activity; AID 743126; Q9NZ20; QFRET BODIPY PC-A2 liposome hydrolysis, fluorescence; 0.56% of 370,000 active; inhibition, % at 12.2 µM;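 active = inhibition above mean plus 3 SD of compounds lying within the high and low control bounds, cut at about 19% in these data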
Target sequence (Q9NZ20 whole entry, looked up): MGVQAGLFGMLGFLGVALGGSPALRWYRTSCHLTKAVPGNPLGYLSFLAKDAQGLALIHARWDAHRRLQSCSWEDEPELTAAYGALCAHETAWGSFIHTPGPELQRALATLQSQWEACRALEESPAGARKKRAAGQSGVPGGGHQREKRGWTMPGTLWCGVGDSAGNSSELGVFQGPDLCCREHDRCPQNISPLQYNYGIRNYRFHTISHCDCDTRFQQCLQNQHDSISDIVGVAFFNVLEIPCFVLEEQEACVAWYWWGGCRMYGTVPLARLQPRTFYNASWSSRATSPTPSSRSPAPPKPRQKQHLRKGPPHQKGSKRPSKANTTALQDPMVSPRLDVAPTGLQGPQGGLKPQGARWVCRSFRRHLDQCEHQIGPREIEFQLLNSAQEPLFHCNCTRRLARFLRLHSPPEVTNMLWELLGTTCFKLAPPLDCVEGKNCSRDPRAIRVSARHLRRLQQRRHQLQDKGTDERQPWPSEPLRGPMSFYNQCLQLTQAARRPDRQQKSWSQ
Yeast cmpd fluor – compound fluorescence in yeast efflux pump counter-screen. 4% of 1,700 active. fluorescence ratio to DMSO, % at 10 µM. S. cerevisiae AD/pABC3, flow cytometry. shares compounds with Efflux pump mplx;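 active = fluorescence ratio to DMSO above its plate's cutoff, the plate mean ratio plus 5 SD, cut at about 210% in these data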;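 note: unstained yeast with no Nile Red so the signal is compound autofluorescence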
Mdr1 pump inh – inhibitors of Candida albicans Mdr1 efflux pump | inhibition, % at 10 µM | S. cerevisiae AD/CaMDR1, Nile Red efflux, flow cytometry | 1% of 1,700 active | shares compounds with Efflux pump mplx; in the data active = inhibition above about 26%;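 note: higher means more Nile Red retained so more efflux inhibition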
Cdr2 pump inh – inhibitors of Candida albicans Cdr2 efflux pump. shares compounds with Efflux pump mplx. S. cerevisiae AD/CaCDR2, Nile Red retention, flow cytometry. Nile Red retention ratio vs DMSO, % at 10 µM. 4% of 1,700 active. AID 588520; in the data active = Nile Red retention ratio vs DMSO above about 190%;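 note: higher ratio means more blocking of Cdr2 efflux of the dye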
Cdr1 pump inh – Candida Cdr1 efflux pump inhibition. shares compounds with Efflux pump mplx. S. cerevisiae AD/CaCDR1, Nile Red efflux, flow cytometry. inhibition, % at 10 µM. 1% of 1,700 active. AID 588522;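 active = inhibition above the screen-wide mean plus twice its standard deviation, cut at about 32% in these data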
hGIII sPLA2 conf – human GIII-sPLA2 inhibition, confirmation. shares compounds with HGIII-sPLA2 inh. recombinant hGIII-sPLA2, BODIPY PC-A2 QFRET fluorescence. inhibition, % at 12.2 µM. 34% of 2,000 active. AID 743280;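 active = mean inhibition across triplicates above the hit cutoff set in the earlier primary screen, cut at about 19% in these data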
535nm interf – optically interferes with 535nm fluorescence in sPLA2 counter-screen | shares compounds with HGIII-sPLA2 inh | BODIPY FL product fluorescence interference, QFRET | inhibition, % at 12.2 µM | 8.5% of 2,000 active;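 active = average inhibition above the solvent-only control mean plus 3 SD, cut at about 6% in these data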
535nm interf DR – interferes with 535nm fluorescence in dose response counter-screen | 240 tested, under 10 active | BODIPY FL product fluorescence interference, cell-free | IC50, µM | shares compounds with HGIII-sPLA2 inh;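 active = IC50 at or below 10 µM; inactive = IC50 above 10 µM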
Hits are given with their value.

`Cc1ccc(/C=N/NC(=O)c2csc3c2CCCC3)cc1` gave Mot1-301 SUMO inactive, Efflux pump mplx inactive, SKN-1 block inactive and HGIII-sPLA2 inh inactive.
Screening CCN(CC)c1ccc(/C=N/NC(=O)c2ccco2)c(O)c1 returned Mot1-301 SUMO inactive, Efflux pump mplx inactive, SKN-1 block inactive and HGIII-sPLA2 inh inactive.
`CCN(CC)c1ccc(/C=C/c2cc(-c3ccccc3)c3ccccc3n2)cc1` gave Mot1-301 SUMO inactive, Efflux pump mplx 1.9, SKN-1 block inactive, HGIII-sPLA2 inh 25.4, Yeast cmpd fluor inactive, Mdr1 pump inh inactive, Cdr2 pump inh inactive, Cdr1 pump inh inactive, hGIII sPLA2 conf inactive and 535nm interf inactive.
`Cc1cccc(NC(=S)NNC(=O)c2ccc(O)cc2O)c1C` gave Mot1-301 SUMO inactive, Efflux pump mplx inactive, SKN-1 block inactive, HGIII-sPLA2 inh 42, hGIII sPLA2 conf 33, 535nm interf inactive and 535nm interf DR inactive.
CCC(=O)Nc1ccc(C(=O)NNC(=O)c2ccc(C)cc2)cc1 was read as Mot1-301 SUMO inactive, Efflux pump mplx inactive, SKN-1 block inactive and HGIII-sPLA2 inh inactive.
For C=C[C@](C)(CC[C@@]1(C)C(C)CC(OC2OC(C)C(OC3OC(COC(C)=O)C(O)C(O)C3O)C(O)C2O)[C@@]2(C)C(C)=CCCC12)OC1OC(C)C(O[C@@H]2O[C@@H](C)C(O)C(O)[C@H]2O)C(O)C1O (some centres not stated) the results were Mot1-301 SUMO inactive, Efflux pump mplx 1.4, SKN-1 block inactive, Yeast cmpd fluor inactive, Mdr1 pump inh inactive, Cdr2 pump inh inactive and Cdr1 pump inh inactive.
`CCC(C)NC(=S)N(CCc1ccccc1)Cc1cc2cc(OC)c(OC)cc2[nH]c1=O` (configuration not stated) gave Mot1-301 SUMO inactive, Efflux pump mplx inactive, SKN-1 block inactive, HGIII-sPLA2 inh 20, hGIII sPLA2 conf 20 and 535nm interf inactive.
Screening COC(=O)[C@]12C[C@H](CC(=O)N3CCCC3)C(=O)N(Cc3ccco3)C1=C[C@H](C(C)C)O[C@@H]2C1CC1 returned HGIII-sPLA2 inh inactive.
`COc1ccc2c(-c3ccc(OCCN4CCCCC4)cc3)c(-c3ccccc3OC)sc2c1` gave Efflux pump mplx inactive, SKN-1 block inactive, Yeast cmpd fluor inactive, Mdr1 pump inh inactive, Cdr2 pump inh inactive and Cdr1 pump inh inactive.
For CC(=O)N1CCN(c2ccc(NC(=S)NC(=O)c3ccc(C)c([N+](=O)[O-])c3)cc2)CC1 the results were Mot1-301 SUMO inactive, Efflux pump mplx inactive, SKN-1 block inactive and HGIII-sPLA2 inh inactive.
For O=[N+]([O-])c1ccc(N2N=C(c3ccco3)CC2c2ccccc2)cc1 (configuration not stated) the results were Mot1-301 SUMO inactive, Efflux pump mplx 0.5, SKN-1 block inactive, HGIII-sPLA2 inh 22.9, Yeast cmpd fluor inactive, Mdr1 pump inh inactive, Cdr2 pump inh inactive, Cdr1 pump inh inactive, hGIII sPLA2 conf 20.1 and 535nm interf 9.3.
CC(C)[C@@H](CO)N(C)S(=O)(=O)c1ccccc1Br was read as Efflux pump mplx inactive, SKN-1 block inactive and HGIII-sPLA2 inh inactive.
`Cc1nn(-c2ccccc2)c2c1C(c1ccc(O)c(O)c1)N1C(=N2)C(Nc2ccccc2)=Nc2ccccc21` (configuration not stated) gave Mot1-301 SUMO inactive, Efflux pump mplx inactive, SKN-1 block inactive and HGIII-sPLA2 inh inactive.
For CCn1c(-c2cccn(Cc3ccc(Cl)cc3Cl)c2=O)n[nH]c1=S the results were Mot1-301 SUMO inactive, Efflux pump mplx inactive, SKN-1 block inactive, HGIII-sPLA2 inh 21, hGIII sPLA2 conf 33, 535nm interf inactive and 535nm interf DR inactive.
For O=C1/C(=C/c2ccccn2)SC(=S)N1Nc1ncc(C(F)(F)F)cc1Cl the results were SKN-1 block inactive, HGIII-sPLA2 inh 20.6, Yeast cmpd fluor inactive, Mdr1 pump inh inactive, Cdr2 pump inh inactive, Cdr1 pump inh inactive, hGIII sPLA2 conf 31.5, 535nm interf inactive and 535nm interf DR inactive.
`CN(Cc1ccc2c(c1)CCCN2C)C(=O)[C@@H](Cc1ccccc1)NC(=O)[C@H]1O[C@@H](n2ccc(=O)[nH]c2=O)[C@H](O)[C@@H]1O` gave HGIII-sPLA2 inh inactive.
CCn1c(-c2csc(C(C)C)c2)n[nH]c1=S was read as Mot1-301 SUMO inactive, Efflux pump mplx 11.1, SKN-1 block inactive, HGIII-sPLA2 inh 21.6, Yeast cmpd fluor inactive, Mdr1 pump inh inactive, Cdr2 pump inh inactive, Cdr1 pump inh inactive, hGIII sPLA2 conf 29.2, 535nm interf inactive and 535nm interf DR inactive.
CC(=O)c1c(C)[nH]c(-c2ccccc2)c1C was read as Mot1-301 SUMO inactive, Efflux pump mplx 8.0, SKN-1 block inactive, HGIII-sPLA2 inh 28.0, Yeast cmpd fluor inactive, Mdr1 pump inh inactive, Cdr2 pump inh inactive, Cdr1 pump inh inactive, hGIII sPLA2 conf inactive and 535nm interf inactive.
Screening COc1ccccc1NC(=O)COC(=O)c1cc([N+](=O)[O-])ccc1N1CCCC1 returned Mot1-301 SUMO inactive, Efflux pump mplx 0.9, SKN-1 block inactive, HGIII-sPLA2 inh inactive, Yeast cmpd fluor inactive, Mdr1 pump inh inactive, Cdr2 pump inh inactive and Cdr1 pump inh inactive.
`CC(=O)N/C(=C\c1ccc(C)cc1)C(=O)O` gave Mot1-301 SUMO inactive, Efflux pump mplx inactive, SKN-1 block inactive and HGIII-sPLA2 inh inactive.
For O=C(COc1ccc(F)cc1Cl)NC1CCCCCC1 the results were Mot1-301 SUMO inactive, Efflux pump mplx inactive, SKN-1 block inactive and HGIII-sPLA2 inh inactive.
For CC(C)Sc1cc(N2CCCC2)nc(-c2ccccc2Cl)n1 the results were Mot1-301 SUMO inactive, Efflux pump mplx inactive, SKN-1 block inactive, HGIII-sPLA2 inh 22.4, Yeast cmpd fluor inactive, Mdr1 pump inh inactive, Cdr2 pump inh inactive, Cdr1 pump inh inactive, hGIII sPLA2 conf inactive and 535nm interf inactive.
For O=C(O)c1cccc(Nc2ccncc2[N+](=O)[O-])c1 the results were Mot1-301 SUMO inactive, Efflux pump mplx 1.2, SKN-1 block inactive, HGIII-sPLA2 inh inactive, Yeast cmpd fluor inactive, Mdr1 pump inh inactive, Cdr2 pump inh inactive and Cdr1 pump inh inactive.
For S=C(/N=c1/sccn1Cc1ccccc1)NC1CC1 the results were Mot1-301 SUMO inactive, Efflux pump mplx 1.3, SKN-1 block inactive, HGIII-sPLA2 inh 19.7, Yeast cmpd fluor inactive, Mdr1 pump inh inactive, Cdr2 pump inh inactive, Cdr1 pump inh inactive, hGIII sPLA2 conf inactive and 535nm interf inactive.
